Here are results for 36 molecules from PubChem BioAssay.

For this assay, the target named is Left-right determination factor 2 (Homo sapiens) (UniProt O00292). Kind of assay: LEFTY2 binders on small-molecule microarrays, primary screen, biochemical, small-molecule microarray, 635 nm fluorescence scan (AID 1110). The note with it: LEFTY2 binding, higher = more signal.
Chain of Left-right determination factor 2 (Homo sapiens) (O00292 whole entry, looked up): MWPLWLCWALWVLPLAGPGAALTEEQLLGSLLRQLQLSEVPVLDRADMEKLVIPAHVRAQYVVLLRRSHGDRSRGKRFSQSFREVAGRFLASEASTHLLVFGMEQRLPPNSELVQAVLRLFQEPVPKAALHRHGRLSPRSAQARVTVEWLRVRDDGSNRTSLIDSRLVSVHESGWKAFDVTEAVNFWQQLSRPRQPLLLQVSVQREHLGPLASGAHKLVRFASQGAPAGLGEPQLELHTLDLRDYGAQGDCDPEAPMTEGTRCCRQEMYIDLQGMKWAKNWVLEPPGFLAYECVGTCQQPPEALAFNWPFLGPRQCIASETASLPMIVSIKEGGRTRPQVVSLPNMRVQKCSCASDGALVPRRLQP
`C=C1C(=O)C=C2CN(C(=O)c3ccccc3)[C@@](Cc3ccc(OC)cc3)(C(=O)OC)[C@@H]12` had a composite z-score of -0.135.
Next, `COC(=O)[C@@]1(Cc2ccc(F)cc2)[C@H]2c3cc(C(=O)N(C)C)n(C)c3C[C@H]2CN1C(=O)c1ccccc1`: -0.21; `COCCCNC(=O)[C@@]1(CCS(=O)(=O)c2ccccc2)COC(c2ccc(OCCCO)cc2)=N1`: -0.241.
Then `CO[C@H]1O[C@H](CO)[C@@H](OC(=O)Nc2ccc3c(c2)OCO3)[C@H](OC(=O)Nc2ccccc2-c2ccccc2)[C@H]1OC(=O)Nc1ccccc1-c1ccccc1`, with -0.0829.
Next, `NC(=O)N1C(=O)C2C(C1=O)C1C=C(CCCO)C2C(C2CC2)N1Cc1sc2ccccc2c1Cl` (stereo unspecified): 0.138; `C=CC[C@@]1(C(=O)OC)N=C(c2ccc(OCCCO)cc2)O[C@@H]1c1ccccc1N=[N+]=[N-]`: 0.684; `C=CCC(OC(C)=O)[C@@H]1[C@@H](N(Cc2ccc(-c3ccccc3)cc2)C(=O)c2cccc3ccccc23)c2cc(OCCCO)ccc2N1C(=O)Cc1ccc(OC)cc1` (stereo partly specified): -0.526.
Take `CCOc1cc(C(O)C2C=CC3C(=O)N(c4ccccc4)C(=O)C3N2Nc2ccccc2F)ccc1O` (stereo unspecified): the composite z-score is -0.325.
Next, `C=CCC(OC(C)=O)[C@@H]1[C@@H](N(Cc2cc3ccccc3o2)C(=O)c2cccc3ccccc23)c2cc(OCCCO)ccc2N1C(=O)c1ccc2ccccc2n1` (stereo partly specified): 0.186.
Then `COc1ccc(C(O)C2C=CC3C(=O)N(C)C(=O)C3N2N(c2ccccc2)c2ccccc2)cc1` (stereo unspecified), with -0.302; and `O=C1O[C@@H](c2ccccc2)[C@@H](c2ccccc2)N2[C@@H](c3ccc(OCCO)cc3)[C@]3(C(=O)Nc4ccc(C#CC5(O)CCCCCC5)cc43)[C@@H](C(=O)Nc3nc4ccccc4s3)[C@H]12`, with 0.755; and `COCCOC(=O)N1C(=O)[C@@]2(c3cc(C#CCCO)ccc31)[C@H](C(N)=O)[C@H]1C(=O)O[C@H](c3ccccc3)[C@H](c3ccccc3)N1[C@@H]2c1ccccc1OCCO`, with 0.432.
Next, `CC1CC/C=C\[C@H]2OC34C=CCN(C(C)(C)C)C(=O)[C@H]3N(CCCO)C(=O)[C@@H]4C2C(=O)O1` (stereo partly specified): -0.19; `COc1ccc([Si](C)(C)[C@H]2[C@H](CC(=O)N3Cc4ccccc4C[C@H]3CO)O[C@@]3(C(=O)N(C)c4ccccc43)[C@@H]2C)cc1`: 0.77; `Cc1ccc(S[C@]2(C(=O)NCCCN(C)C)CC(=O)N(C3Cc4ccccc4C3)[C@@H]2c2ccc(CO)cc2I)cc1`: -1.11.
The molecule `O=C1O[C@H](c2ccccc2)[C@H](c2ccccc2)N2[C@H]1[C@@H](C(=O)N1CCN(c3ncccn3)CC1)[C@]1(C(=O)Nc3ccc(C#CCCO)cc31)[C@H]2c1ccc(O)cc1` returned a composite z-score of -0.379.
Next, `[N-]=[N+]=Nc1ccccc1C[C@]1(C(=O)N2CCOCC2)N=C(c2ccc(OCCCO)cc2)O[C@H]1c1ccccc1N=[N+]=[N-]`: 1.22.
Then `COc1ccc(C(=O)Nc2ccc(CN3C(=O)[C@@]4(O[C@@H](CCn5cc(CCO)nn5)[C@H]([Si](C)(C)c5ccc(OC)cc5)[C@H]4C)c4ccccc43)cc2)cc1`, with 0.904; and `NC(=O)NCC#Cc1ccc2c(c1)[C@]1(C(=O)N2)[C@H](c2ccc(OCCO)cc2)N2[C@H](c3ccccc3)[C@H](c3ccccc3)OC(=O)[C@H]2[C@@H]1C(=O)NC[C@H](O)c1ccccc1`, with -0.375.
For `O=C1[C@H]2C=C(I)[C@H](C[C@@H]2c2ccccc2)[C@@]12CO2`, the composite z-score is 0.208.
Then `CC(C)NC(=O)[C@@H]1c2ccccc2C(=O)N(Cc2ccc(OC(F)(F)F)cc2)[C@H]1c1ccc(CO)cc1`, with 0.39.
Next, `COc1ccc([Si](C)(C)[C@H]2[C@H](CC(=O)N3Cc4ccccc4C[C@H]3CO)O[C@@]3(C(=O)N(c4ccccc4)c4ccccc43)[C@@H]2C)cc1`: 0.949; `CC(C)(C)N1CC=CC23O[C@@H]4/C=C\CCCOC(=O)C4[C@H]2C(=O)N(CCCO)[C@@H]3C1=O` (stereo partly specified): 0.178; `O=C1C2C=CC(C(O)c3ccc([N+](=O)[O-])cc3)N(Nc3ccccc3F)C2C(=O)N1c1ccccc1` (stereo unspecified): -0.303.
Then `COc1ccccc1CN1C(=O)c2ccccc2[C@](Cc2ccccc2I)(C(=O)NCC(C)C)[C@@H]1c1ccc(CO)cc1`, with -1.25; and `C=C(CCCC)/C(=C/C[C@H](OC(=O)c1ccncc1)c1ccc(OCCO)cc1)c1cnc2ccccc2c1`, with 0.437.
In the case of `CCCC[C@H]1C[C@@H]1[C@@H]1N(C(C)=O)[C@H](c2cccc(OC)c2)CC12CC2`, the composite z-score is -0.305.
In turn, `O=C1O[C@H](Cc2ccccc2)[C@@H]2[C@H]3C=CCCC=C3CN2[C@H]1Cc1ccc(O)cc1` came in with a composite z-score of -0.543.
Next, `COCCOC(=O)N1C(=O)[C@@]2(c3cc(C#CCC(C(=O)OC)C(=O)OC)ccc31)[C@H](C(=O)Nc1nc3ccccc3s1)[C@H]1C(=O)O[C@H](c3ccccc3)[C@H](c3ccccc3)N1[C@@H]2c1ccc(OCCO)cc1`: 1.21.
Then `CCCCCCc1nc(Cc2cc(OC)c(OC)c(OC)c2)cc2c1[Si](C(C)C)(C(C)C)O[C@H]2c1ccccc1`, with 0.851.
Next, `COC(=O)c1cccc([C@H]2OC(=CC(=O)OC(C)C)C[C@@H](c3cccc(C(=O)OC)c3)O2)c1`: 0.599; `C=CC[C@]1(C(=O)NCC(O)CO)COC(c2ccc(OCCCO)cc2)=N1` (stereo partly specified): -0.531.
`COC(=O)[C@@]1(Cc2ccccc2)[C@H]2c3cc(C(=O)N(C)C)n(Cc4ccc(C(F)(F)F)nc4)c3C[C@H]2CN1C(=O)c1ccccc1` registered a composite z-score of -0.287.
Then `CCCNC(=O)[C@@]1(c2ccc([N+](=O)[O-])cc2)CC(=O)N(C(C)C)[C@@H]1c1ccc(CO)cc1`, with -0.649.
As for `C[C@@H]1NC(=O)C([C@@H](C)OCc2ccccc2)NC(=O)[C@@]23C(=O)N[C@@H](Cc4ccccc4)C2[C@H](C)[C@@]2(C)O[C@H]2C3/C=C/C/C=C\CNC1=O` (stereo partly specified), the composite z-score was -0.238.
Next, `CCOC(=O)C1=C[C@@H](C(C)(C)C)N(S(=O)(=O)c2ccc(C)cc2)[C@H]1c1ccc(C#N)cc1`: 0.282.
